Assay outcomes (PubChem)
An excerpt weighted towards active compounds, which were near 2.4% of everything screened.
Platelet DG rel – modulates dense granule release in human platelets; actives 0.22% (n = 300,000); AID 1663; human platelet-rich plasma, SFLLRN dense granule ATP release, luminescence; inhibition, %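 (compounds screened at 7.5 µM in platelet-rich plasma)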;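 active means mean replicate score, as percent of positive control, at or above 50; inconclusive means mean below 50 but at least one replicate at or above 50; inactive means mean and every replicate below 50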
SENP8 block-1 – blocks human SENP8 cleavage of Nedd8 substrate | Q96LD8 | recombinant SENP8, Nedd8 substrate fluorescence | inhibition, % at 20 µM | actives 0.64% (n = 360,000) | AID 602440; in the data active means inhibition mostly above about 40%, no sharp cut-off; inactive means mostly below about 27%
Target sequence (Q96LD8 whole entry, looked up): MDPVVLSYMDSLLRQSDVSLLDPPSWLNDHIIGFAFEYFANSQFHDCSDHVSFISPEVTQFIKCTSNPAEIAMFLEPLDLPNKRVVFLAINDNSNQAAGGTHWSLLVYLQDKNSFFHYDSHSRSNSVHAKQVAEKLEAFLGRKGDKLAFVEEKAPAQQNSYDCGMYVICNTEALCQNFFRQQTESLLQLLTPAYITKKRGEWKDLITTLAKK
SENP8 block-2 – SENP8 protease inhibition | actives 1.2% (n = 330,000) | AID 2540 | Q96LD8 | purified SENP8, Z-RLRGG-aminoluciferin cleavage, luminescence | inhibition, % at 10 µM; in the data active means inhibition above about 50%
SENP6 block – SENP6 protease inhibition; Q9GZR1; Recombinant SENP6 catalytic domain, aminoluciferin luminescence; inhibition, % at 10 µM; actives 1.8% (n = 330,000); AID 2599;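 active means inhibition above about 50% at the single tested dose, limit read from the data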;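 further: plate controls were DMSO wells with enzyme for no effect and DMSO wells lacking enzyme for full effect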
SENP7 inh – blocks the human protease SENP7; inhibition, % at 5 µM; recombinant SENP7, Z-RLRGG-aminoluciferin luminescence, 40 min; actives 1.5% (n = 330,000); Q9BQF6;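 active means inhibition above about 50% at the single test dose, limit read from the data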;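 further: plate controls were DMSO with enzyme for no effect and no enzyme buffer wells for full effect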
Target sequence (Q9BQF6 706-1050 limits assumed): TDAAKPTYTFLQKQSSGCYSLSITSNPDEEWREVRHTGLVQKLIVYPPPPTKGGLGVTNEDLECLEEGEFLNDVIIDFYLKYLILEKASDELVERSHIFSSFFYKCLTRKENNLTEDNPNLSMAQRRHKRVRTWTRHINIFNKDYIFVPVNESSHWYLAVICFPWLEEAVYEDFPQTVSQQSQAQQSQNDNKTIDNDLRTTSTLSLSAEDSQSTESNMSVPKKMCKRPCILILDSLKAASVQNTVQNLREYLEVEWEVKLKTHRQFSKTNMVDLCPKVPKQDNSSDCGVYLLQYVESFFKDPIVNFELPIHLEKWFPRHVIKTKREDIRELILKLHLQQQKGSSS
* hit, by the source's call; i = inactive; ? = inconclusive; . = no result shown.

SMILES	Platelet DG rel	SENP8 block-1	SENP8 block-2	SENP6 block	SENP7 inh
CCCOC(=O)CCCN1C(=O)/C(=C2\SC(=S)N(CCCC(=O)OCCC)C2=O)SC1=S	-0.9	37.7*	3.1	-3.2	-10.6
CCCCn1c(NC(=O)c2ccc(F)cc2)c(C#N)c2nc3ccccc3nc21	-1.0	.	95.2*	92.2*	18.9
CCOc1ccc(OCc2ccc(C(=O)NCc3cccnc3)o2)cc1	69.7*	-21.9	4.2	-4.2	7.6
CCOC(=O)c1c(C)[nH]c(C=Nc2ccccc2)c1O	3.9	.	7.7	2.4	1.3
CCOC(=O)C1CCN(C(=O)Cn2nc(C)n3c(cc4cc(F)ccc43)c2=O)CC1	50.4*	-78.2	-3.2	-11.0	-16.0
COc1cc(/C=C/C(=O)OCC(=O)Nc2ccc3c(c2)OCCO3)ccc1OCC#N	-8.7	-50.0	-1.6	-6.0	-6.5
NC(CO)C(=O)NNCc1ccc(O)c(O)c1O (stereo not given)	1.4	44.8*	4.3	8.9	16.2
CCN(CC)CC(=O)Nc1c(C)cccc1C	.	5.1	0.7	-1.4	2.1
Cc1cccc2nc(COc3ccc(-c4ccccc4)cc3)cn12	21.4	.	91.9*	94.2*	95.3*
Cc1cc(N=Nc2ccc(C)c(N=Nc3cc(C)c(N)cc3N)c2)c(N)cc1N	40.9	30.7	52.6*	52.1*	5.8
NC(=O)c1c(NC(=O)c2ccncc2)sc2c1CCCC2	-4.8	1.4	-8.1	-7.9	-6.1
CCc1nc2ccc(C(=O)NCCCn3ccnc3)cn2c1N(C)Cc1cccs1	.	-5.9	.	.	.
CCCN1C(=O)/C(=C/C=C2\N(CC)c3ccccc3C2(C)C)SC1=S	9.7	44.3*	7.4	4.7	4.6
CCc1nc2ccccc2c(C(=O)OCC(=O)C(C)(C)C)c1C	-2.9	3.3	-3.6	-27.7	-7.2
O=C(NNC(=S)NCc1ccccc1)c1ccc(Br)cc1	7.0	8.2	5.2	8.6	6.2
Cc1nc2ccsc2c(=O)n1-c1cccc(Cl)c1	3.2	12.8	10.0	-0.1	0.8
Cc1ccc(C(=O)c2coc3c2C(=O)C(=O)c2ccccc2-3)cc1	-13.3	55.9*	2.8	23.1	-2.3
CCc1ccc(S(=O)(=O)/N=C2\C=C(Nc3ccc(O)cc3)C(=O)c3ccccc32)cc1	13.6	101.4*	90.7*	89.1*	66.9*
Cc1[nH]n(-c2ccccc2)c(=O)c1C=Nc1ccc(S(=O)(=O)Nc2nccs2)cc1	0.1	43.6*	-4.3	1.6	-2.2
O=C(N/N=C/c1ccc(O)c(O)c1O)/C(=C/c1ccc([N+](=O)[O-])cc1)NC(=O)c1ccccc1	3.3	71.9*	0.3	17.7	2.2
Cc1nc(-c2ccccc2)sc1-c1ccn[nH]1	3.2	-391.1	47.5	61.1*	56.4*
CC[C@@]1(C(=O)OC)N[C@H](CN(C)C(=O)NC(C)C)[C@@H]2C(=O)N(C)C(=O)[C@@H]21	.	11.7	2.5	2.8	3.7
COc1cccc(C(=O)Nc2cc3c(cc2Cl)OCCCO3)c1	14.6	6.2	34.3	51.5*	40.0
Cc1ccc(NS(=O)(=O)c2cccs2)c(C)c1	-3.6	1.1	1.4	-9.2	9.9
CC1N(O)C(c2ccc(Cl)cc2Cl)N(O)C1(C)C (stereo not given)	68.0*	16.7	0.4	-10.2	-2.9
SMILES	Platelet DG rel	SENP8 block-1	SENP8 block-2	SENP6 block	SENP7 inh
CNC1=C(N(C(C)=O)c2ccc(Br)cc2)C(=O)c2ccccc2C1=O	-4.1	84.5*	.	.	.
Oc1ccc(C=Nc2ccccc2-c2nc3ccccc3[nH]2)c(O)c1	8.7	-276.2	-9.5	-19.4	5.3
CCO/C=C1/C(=O)N(CC)c2ccccc21	3.1	15.5	0.4	-4.1	-1.7
O=C(Nc1ccccc1)c1cn2ccccc2n1	41.7	27.6	81.9*	90.2*	90.6*
N/C(Cn1cncn1)=N\OC(=O)c1ccc(Cl)cc1	-10.6	16.7	-6.5	-4.7	-5.7
CC(=O)c1cccc(NC(=O)c2cc(-c3ccco3)on2)c1	-4.3	2.6	2.8	-3.3	-0.9
CC(=O)N1CCN(C(=O)CCc2cc(C(C)(C)C)c(O)c(C(C)(C)C)c2)CC1	-8.6	6.3	2.2	6.0	16.0
O=C(Nc1ccc(N2CCCC2)cc1)c1ccccc1F	20.1	23.8	18.6	-0.7	9.4
Cc1ccc(/C=C2\SC(=S)N(CCCC(=O)Nc3cccc(C(=O)O)c3)C2=O)cc1	-7.6	33.8	87.0*	91.4*	60.6*
O=S(=O)(Nc1ccc(-c2ccc3nncn3n2)cc1)c1ccccc1Cl	60.9*	-200.1	-6.1	3.5	3.5
Cc1nc(C(F)(F)F)ccc1C(=O)N1CCC(C)(C(=O)O)C1 (stereo not given)	.	18.9	.	.	.
CCCCN(C=O)c1c(CC)nc2ccc(C(=O)N3CCN(c4ccccc4)CC3)cn12	.	-7.6	.	.	.
c1ccc2sc(SCc3ccc(-c4nnco4)cc3)nc2c1	5.6	-8.6	88.6*	96.0*	88.5*
Cc1ccc(N=Nc2c(C)[nH]n(C(N)=S)c2=O)cc1	-4.3	18.0	73.7*	78.7*	62.7*
Cc1cc(C)cc(N2C(=O)CCN(Cc3ccccc3)C2=O)c1	-3.9	19.8	3.9	-26.3	1.8
Nc1ccc2oc(-c3cc(Br)ccc3Cl)nc2c1	5.5	-99.8	-0.9	11.3	7.9
FC(F)(F)c1nc(SCc2ccccc2)n[nH]1	6.2	24.9	-4.4	-6.4	9.3
Nc1ncnc(Nc2ccccc2Cl)n1	3.6	12.3	1.2	-11.7	-0.9
O=C(O)/C=C/C(=O)Nc1cccc2cccnc12	11.6	9.6	-4.9	6.2	1.0
CC(C)(C)c1cc[n+](-c2[nH]c(=O)sc2/C=N/NC([S-])=Nc2ccccc2)cc1	0.0	25.0*	3.6	-2.2	4.0
Cc1ccc(NC(=O)CSc2nnc(Cc3ccccc3)c(=O)[nH]2)c(C)c1	-3.7	2.5	-8.7	-5.7	-3.6
CSc1ccccc1C(=O)Nc1ncc(C)s1	55.4*	-21.1	-6.3	4.9	4.8
O=C(O/N=C(\c1ccccc1)c1ccncc1)c1ccccc1Cl	0.5	7.2	-12.8	-37.8	-0.9
CCSc1nnc(NC(=O)c2ccccc2)s1	7.1	-15.8	29.4	53.0*	40.2
CC(=O)Nc1cccc(-c2ccnc3c2CC(C(=O)NCc2ccc(F)c(F)c2)O3)c1 (stereo not given)	.	1.3	.	.	.
SMILES	Platelet DG rel	SENP8 block-1	SENP8 block-2	SENP6 block	SENP7 inh
COc1ccc(C(=O)Nc2ccc(C(=O)c3ccccc3)cc2)cc1	15.6	14.9	1.4	-16.4	0.4
CCOC(=O)/C(N=Nc1ccc(F)cc1)=C(/O)c1ccc([N+](=O)[O-])cc1	-1.6	42.6*	5.0	-1.0	9.0
O=C(Nc1cc2ccccc2oc1=O)c1ccccc1	24.1	-36.2	93.9*	-8.6	98.1*
CCC(CC)c1nnc(NC(=O)CN2C(=O)NC3(CCCC3)C2=O)s1	-10.6	10.5	2.9	-13.9	0.3
Cc1coc2c1C(=O)C(=O)c1c-2ccc2c1CCCC2(C)C	-1.3	60.8*	-4.2	44.6	6.6
Cc1nn(C2CCS(=O)(=O)C2)c(C)c1CN(C)C(=O)c1cccc(Cl)c1 (stereo not given)	.	6.3	0.9	-10.9	-0.3
